# Experimental data: PMC7862700, “An all-to-all approach to the identification of sequence-specific readers for epigenetic DNA modifications on cytosine”
# How the values were obtained:
# Assay in all cases: DAPPL (digital affinity profiling via proximity ligation, sequencing); 10 mM Tris-HCl pH 7.5, 50 mM NaCl, 1 mM DTT, 4% glycerol, room temperature, 30 min; GST-TFs on glutathione beads, 16-mer random dsDNA library, 0.1% formaldehyde crosslink after washing; high values mean tight binding
# Conditions in all cases: protein: recombinant; tags: N-terminal GST; dsDNA, one strand shown
# ELK1 = molecular target: T1, ELK1 (Homo sapiens, UniProt P19419 1-428)
# T1 sequence: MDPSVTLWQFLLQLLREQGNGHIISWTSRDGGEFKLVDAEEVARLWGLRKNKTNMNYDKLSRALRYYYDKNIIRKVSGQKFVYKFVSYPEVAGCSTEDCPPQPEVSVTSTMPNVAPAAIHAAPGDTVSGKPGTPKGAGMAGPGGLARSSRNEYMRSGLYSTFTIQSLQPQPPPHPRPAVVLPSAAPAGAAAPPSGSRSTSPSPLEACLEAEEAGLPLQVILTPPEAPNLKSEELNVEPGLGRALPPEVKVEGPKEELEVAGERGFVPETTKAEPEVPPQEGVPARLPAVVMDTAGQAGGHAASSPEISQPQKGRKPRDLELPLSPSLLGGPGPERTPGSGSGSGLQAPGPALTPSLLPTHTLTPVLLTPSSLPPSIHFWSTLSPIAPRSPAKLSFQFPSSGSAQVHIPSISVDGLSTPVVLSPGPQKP
# Outline: (§1)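 Yeast served to express human transcription factors as GST fusions, which were then captured on glutathione beads and labelled with DNA barcodes. Pooled with a tag-only sample, they were incubated with 200 nmole of a 16-mer random double-stranded DNA library for 30 min at room temperature in Tris/NaCl/DTT/glycerol buffer, washed, crosslinked with 0.1% formaldehyde, ligated by proximity, amplified by PCR and sequenced. Dividing each hexamer's read frequency for a factor by its frequency for the tag-only sample gives the binding signal.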
# GABPA = molecular target: T2, GABPA (Homo sapiens, UniProt Q06546 1-454)
# T2 sequence: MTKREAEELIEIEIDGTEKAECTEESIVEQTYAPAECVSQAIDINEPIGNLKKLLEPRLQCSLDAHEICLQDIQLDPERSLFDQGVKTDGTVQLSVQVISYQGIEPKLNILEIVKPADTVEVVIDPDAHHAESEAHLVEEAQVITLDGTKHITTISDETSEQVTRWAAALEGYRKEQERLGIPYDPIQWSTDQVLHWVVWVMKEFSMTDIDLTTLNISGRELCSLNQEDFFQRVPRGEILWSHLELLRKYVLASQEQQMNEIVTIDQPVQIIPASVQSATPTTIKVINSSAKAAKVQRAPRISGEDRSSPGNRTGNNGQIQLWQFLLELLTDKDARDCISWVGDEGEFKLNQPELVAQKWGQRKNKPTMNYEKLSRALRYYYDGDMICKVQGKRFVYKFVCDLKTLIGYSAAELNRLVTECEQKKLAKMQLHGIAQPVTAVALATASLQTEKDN
# Outline: as §1
# ERG = molecular target: T3, ERG (Homo sapiens, UniProt P11308 1-479)
# T3 sequence: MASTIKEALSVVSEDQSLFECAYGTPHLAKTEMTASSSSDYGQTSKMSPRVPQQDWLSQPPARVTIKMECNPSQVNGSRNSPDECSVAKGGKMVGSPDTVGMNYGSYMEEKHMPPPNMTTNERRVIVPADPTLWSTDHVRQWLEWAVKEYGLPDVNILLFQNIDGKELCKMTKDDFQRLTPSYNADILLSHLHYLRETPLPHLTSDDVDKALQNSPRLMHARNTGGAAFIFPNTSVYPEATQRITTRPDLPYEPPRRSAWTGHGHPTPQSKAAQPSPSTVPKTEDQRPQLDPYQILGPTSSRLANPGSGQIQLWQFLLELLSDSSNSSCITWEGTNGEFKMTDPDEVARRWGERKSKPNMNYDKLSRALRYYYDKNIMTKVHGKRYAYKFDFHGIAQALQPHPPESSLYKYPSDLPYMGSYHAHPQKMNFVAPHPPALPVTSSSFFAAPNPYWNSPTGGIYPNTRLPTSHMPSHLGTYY
# Outline: as §1
# ELF1 = ELF1 (Homo sapiens, UniProt P32519 1-619)
# Outline: as §1
# EHF = molecular target: T4, EHF (Homo sapiens, UniProt Q9NZC4 1-300)
# T4 sequence: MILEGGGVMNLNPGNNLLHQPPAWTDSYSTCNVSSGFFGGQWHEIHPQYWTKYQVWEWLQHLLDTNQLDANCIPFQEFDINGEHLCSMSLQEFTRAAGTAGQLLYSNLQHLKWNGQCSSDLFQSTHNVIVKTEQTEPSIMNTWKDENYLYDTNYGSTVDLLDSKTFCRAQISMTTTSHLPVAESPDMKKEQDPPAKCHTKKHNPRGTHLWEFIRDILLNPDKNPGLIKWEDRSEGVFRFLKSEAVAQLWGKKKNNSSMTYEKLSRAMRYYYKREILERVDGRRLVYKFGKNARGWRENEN
# Outline: as §1
# SPIB = SPIB (Homo sapiens, UniProt Q01892 1-262)
# Outline: as §1
# FEV = molecular target: T5, FEV (Homo sapiens, UniProt Q99581 1-238)
# T5 sequence: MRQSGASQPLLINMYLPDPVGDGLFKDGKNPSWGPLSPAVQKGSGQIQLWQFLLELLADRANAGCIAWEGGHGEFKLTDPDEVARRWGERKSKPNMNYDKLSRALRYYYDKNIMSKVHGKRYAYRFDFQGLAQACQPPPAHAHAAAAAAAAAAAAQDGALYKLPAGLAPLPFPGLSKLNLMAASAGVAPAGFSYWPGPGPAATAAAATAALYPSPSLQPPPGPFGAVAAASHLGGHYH
# Outline: as §1
# ETV5 = ETV5 (Homo sapiens, UniProt P41161 1-510)
# Outline: as §1
# ELF4 = ELF4 (Homo sapiens, UniProt Q99607 1-663)
# Outline: as §1
# ELK4 = molecular target: T6, ELK4 (Homo sapiens, UniProt P28324-2 1-405)
# T6 sequence: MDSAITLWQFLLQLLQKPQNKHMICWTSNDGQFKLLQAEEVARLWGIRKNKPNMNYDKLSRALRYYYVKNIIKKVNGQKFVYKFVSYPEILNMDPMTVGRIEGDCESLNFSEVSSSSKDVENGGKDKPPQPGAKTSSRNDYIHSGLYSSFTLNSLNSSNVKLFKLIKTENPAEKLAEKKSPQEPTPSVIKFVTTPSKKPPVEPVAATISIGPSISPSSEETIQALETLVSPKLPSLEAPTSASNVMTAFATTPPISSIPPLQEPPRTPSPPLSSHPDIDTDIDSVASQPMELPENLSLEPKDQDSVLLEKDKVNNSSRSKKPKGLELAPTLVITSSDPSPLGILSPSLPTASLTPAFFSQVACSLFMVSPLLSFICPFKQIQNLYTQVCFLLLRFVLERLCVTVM
# Outline: as §1
# ELF3 = molecular target: T7, ELF3 (Homo sapiens, UniProt P78545 1-371)
# T7 sequence: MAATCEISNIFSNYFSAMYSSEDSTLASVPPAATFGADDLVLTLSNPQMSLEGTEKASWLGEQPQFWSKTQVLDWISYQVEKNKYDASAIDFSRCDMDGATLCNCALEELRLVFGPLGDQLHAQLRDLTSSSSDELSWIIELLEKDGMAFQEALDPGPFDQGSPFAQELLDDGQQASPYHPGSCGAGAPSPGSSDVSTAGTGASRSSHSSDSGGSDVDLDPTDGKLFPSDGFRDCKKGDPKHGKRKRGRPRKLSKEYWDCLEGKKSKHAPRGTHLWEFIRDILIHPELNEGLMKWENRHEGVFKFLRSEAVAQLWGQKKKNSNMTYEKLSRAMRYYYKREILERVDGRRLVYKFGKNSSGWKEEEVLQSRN
# Outline: as §1
# ETV1 = ETV1 (Homo sapiens, UniProt P50549 1-477)
# Outline: as §1
# ERF = molecular target: T8, ERF (Homo sapiens, UniProt P50548 1-548)
# T8 sequence: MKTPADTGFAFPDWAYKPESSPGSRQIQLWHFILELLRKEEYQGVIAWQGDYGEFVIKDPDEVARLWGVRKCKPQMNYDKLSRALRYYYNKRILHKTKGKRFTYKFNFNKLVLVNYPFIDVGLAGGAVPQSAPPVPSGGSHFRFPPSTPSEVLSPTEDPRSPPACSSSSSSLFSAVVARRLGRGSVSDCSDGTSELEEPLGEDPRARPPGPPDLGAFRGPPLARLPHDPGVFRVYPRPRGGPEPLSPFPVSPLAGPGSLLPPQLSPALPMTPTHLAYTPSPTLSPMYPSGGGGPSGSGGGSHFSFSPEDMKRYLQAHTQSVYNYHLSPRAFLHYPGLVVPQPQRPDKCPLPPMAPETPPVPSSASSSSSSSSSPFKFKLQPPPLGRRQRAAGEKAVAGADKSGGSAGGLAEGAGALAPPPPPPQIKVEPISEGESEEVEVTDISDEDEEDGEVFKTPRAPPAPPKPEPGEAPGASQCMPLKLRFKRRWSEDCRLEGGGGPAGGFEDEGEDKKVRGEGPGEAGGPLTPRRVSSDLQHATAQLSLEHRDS
# Outline: as §1
# ETV3L = molecular target: T9, ETV3L (Homo sapiens, UniProt Q6ZN32 1-361)
# T9 sequence: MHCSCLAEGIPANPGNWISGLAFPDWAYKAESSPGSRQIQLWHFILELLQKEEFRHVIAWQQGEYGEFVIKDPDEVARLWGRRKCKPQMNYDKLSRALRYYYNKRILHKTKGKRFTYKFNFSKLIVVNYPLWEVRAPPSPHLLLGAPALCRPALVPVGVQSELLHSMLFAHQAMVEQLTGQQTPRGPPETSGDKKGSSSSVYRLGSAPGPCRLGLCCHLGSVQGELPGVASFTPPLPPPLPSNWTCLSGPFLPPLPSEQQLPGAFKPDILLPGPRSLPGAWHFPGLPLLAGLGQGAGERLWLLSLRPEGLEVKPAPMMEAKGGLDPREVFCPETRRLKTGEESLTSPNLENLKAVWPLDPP
# Outline: as §1
# ETS2 = molecular target: T10, ETS2 (Homo sapiens, UniProt P15036 1-469)
# T10 sequence: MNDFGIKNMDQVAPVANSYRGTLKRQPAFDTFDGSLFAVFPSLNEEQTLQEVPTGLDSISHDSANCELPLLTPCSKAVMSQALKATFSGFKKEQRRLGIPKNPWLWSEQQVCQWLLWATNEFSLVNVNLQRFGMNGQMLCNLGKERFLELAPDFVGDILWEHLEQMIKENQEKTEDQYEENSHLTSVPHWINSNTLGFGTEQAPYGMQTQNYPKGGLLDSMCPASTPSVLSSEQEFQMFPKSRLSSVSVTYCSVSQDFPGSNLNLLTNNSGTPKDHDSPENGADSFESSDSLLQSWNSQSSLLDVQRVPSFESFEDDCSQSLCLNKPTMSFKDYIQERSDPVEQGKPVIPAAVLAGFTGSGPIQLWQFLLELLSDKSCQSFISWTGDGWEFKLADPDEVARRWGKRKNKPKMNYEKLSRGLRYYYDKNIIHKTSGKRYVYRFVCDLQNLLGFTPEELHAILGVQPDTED
# Outline: as §1
# SPDEF = molecular target: T11, SPDEF (Homo sapiens, UniProt O95238 1-335)
# T11 sequence: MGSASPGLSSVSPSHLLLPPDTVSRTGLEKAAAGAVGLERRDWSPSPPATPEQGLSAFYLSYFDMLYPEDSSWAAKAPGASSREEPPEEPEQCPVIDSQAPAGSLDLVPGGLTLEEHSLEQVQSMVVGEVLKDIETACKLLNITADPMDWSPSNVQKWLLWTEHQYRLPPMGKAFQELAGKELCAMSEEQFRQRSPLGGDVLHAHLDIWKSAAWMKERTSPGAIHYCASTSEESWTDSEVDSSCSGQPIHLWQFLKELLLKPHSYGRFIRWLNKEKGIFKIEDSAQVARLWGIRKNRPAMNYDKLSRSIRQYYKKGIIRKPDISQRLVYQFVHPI
# Outline: as §1
# ETV3 = molecular target: T12, ETV3 (Homo sapiens, UniProt P41162-2 1-143)
# T12 sequence: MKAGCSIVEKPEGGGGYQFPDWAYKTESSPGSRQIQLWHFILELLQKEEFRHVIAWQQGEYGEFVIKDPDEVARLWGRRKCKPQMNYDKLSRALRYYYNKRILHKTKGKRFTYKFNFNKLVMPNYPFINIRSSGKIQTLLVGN
# Outline: as §1
# ETV6 = ETV6 (Homo sapiens, UniProt P41212 1-452)
# Outline: as §1
# Chain of SPIB (Q01892 whole entry): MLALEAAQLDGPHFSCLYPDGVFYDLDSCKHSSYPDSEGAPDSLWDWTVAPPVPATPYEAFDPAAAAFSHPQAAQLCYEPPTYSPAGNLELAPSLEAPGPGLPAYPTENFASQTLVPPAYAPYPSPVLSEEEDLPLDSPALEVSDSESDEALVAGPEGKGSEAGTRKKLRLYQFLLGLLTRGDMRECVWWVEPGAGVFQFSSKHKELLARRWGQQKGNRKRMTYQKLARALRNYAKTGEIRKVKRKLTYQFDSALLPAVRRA
# Chain of ELF1 (P32519 whole entry): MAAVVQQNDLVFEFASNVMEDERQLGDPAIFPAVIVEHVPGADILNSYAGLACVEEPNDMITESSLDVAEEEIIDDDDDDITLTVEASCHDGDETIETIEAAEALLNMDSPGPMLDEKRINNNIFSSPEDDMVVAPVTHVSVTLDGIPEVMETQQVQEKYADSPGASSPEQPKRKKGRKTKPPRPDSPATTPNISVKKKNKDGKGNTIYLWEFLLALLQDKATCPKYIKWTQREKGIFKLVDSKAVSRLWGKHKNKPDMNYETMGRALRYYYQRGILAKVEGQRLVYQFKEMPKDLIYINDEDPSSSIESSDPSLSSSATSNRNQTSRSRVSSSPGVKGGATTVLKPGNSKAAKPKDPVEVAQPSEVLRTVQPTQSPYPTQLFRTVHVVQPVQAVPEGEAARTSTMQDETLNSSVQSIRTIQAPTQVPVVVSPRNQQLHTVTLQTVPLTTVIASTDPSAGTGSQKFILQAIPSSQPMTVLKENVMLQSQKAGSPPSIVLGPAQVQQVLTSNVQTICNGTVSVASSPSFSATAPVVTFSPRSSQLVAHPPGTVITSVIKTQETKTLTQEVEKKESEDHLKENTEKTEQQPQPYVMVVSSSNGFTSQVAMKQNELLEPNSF
# Chain of ETV1 (P50549 whole entry): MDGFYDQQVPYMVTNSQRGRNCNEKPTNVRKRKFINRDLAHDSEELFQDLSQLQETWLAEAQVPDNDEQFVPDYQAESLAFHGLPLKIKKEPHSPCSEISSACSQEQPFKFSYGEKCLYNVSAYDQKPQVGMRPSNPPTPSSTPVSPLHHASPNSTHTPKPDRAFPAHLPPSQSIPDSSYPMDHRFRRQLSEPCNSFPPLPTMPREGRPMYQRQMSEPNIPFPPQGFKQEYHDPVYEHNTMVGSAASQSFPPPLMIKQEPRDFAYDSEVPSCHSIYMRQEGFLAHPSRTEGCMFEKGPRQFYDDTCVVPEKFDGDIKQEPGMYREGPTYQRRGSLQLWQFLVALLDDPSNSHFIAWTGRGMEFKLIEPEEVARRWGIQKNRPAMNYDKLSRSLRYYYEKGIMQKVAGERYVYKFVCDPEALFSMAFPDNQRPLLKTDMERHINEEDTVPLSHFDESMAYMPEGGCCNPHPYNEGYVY
# Chain of ETV5 (P41161 whole entry): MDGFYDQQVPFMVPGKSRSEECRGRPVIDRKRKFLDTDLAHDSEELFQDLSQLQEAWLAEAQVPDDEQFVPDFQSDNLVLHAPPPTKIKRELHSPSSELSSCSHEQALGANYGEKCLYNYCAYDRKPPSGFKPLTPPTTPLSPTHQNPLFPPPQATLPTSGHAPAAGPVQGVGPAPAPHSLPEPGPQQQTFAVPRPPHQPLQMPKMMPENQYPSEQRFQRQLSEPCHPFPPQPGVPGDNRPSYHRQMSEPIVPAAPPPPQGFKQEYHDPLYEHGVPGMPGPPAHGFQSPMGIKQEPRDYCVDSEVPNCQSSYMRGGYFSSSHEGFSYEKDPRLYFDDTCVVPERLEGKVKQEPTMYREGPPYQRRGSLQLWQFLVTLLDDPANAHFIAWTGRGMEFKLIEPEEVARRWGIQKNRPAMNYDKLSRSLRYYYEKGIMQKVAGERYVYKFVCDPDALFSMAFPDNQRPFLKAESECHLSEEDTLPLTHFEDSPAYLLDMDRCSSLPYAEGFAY
# Chain of ELF4 (Q99607 whole entry): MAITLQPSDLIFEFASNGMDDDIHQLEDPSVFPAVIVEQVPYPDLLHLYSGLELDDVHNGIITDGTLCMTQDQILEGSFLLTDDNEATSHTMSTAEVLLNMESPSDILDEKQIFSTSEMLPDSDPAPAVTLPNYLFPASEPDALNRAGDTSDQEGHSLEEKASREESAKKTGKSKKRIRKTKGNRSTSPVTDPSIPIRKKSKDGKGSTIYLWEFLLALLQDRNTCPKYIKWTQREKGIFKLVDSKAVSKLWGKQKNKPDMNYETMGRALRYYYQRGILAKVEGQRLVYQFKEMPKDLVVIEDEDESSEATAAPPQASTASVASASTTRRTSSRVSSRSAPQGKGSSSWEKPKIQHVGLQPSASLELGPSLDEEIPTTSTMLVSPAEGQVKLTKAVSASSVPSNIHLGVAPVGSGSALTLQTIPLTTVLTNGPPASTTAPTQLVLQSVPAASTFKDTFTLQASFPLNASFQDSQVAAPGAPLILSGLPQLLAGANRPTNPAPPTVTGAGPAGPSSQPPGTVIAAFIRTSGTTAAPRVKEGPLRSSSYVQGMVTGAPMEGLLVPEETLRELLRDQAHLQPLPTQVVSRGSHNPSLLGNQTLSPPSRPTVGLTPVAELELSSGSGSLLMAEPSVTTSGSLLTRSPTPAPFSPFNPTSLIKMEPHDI
# Chain of ETV6 (P41212 whole entry): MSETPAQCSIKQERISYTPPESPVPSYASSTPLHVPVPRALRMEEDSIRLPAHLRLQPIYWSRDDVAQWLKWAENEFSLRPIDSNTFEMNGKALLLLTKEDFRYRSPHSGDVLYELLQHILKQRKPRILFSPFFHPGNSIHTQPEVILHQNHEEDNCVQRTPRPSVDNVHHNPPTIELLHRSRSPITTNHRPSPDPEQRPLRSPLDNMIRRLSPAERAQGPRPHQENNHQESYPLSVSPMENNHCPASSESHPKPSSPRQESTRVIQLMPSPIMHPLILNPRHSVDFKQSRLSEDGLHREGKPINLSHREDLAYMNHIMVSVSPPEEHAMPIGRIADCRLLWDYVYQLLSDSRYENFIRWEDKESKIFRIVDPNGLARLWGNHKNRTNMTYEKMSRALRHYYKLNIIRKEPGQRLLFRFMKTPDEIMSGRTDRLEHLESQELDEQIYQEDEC
sequence,measurement,setting,value
TGATAC,binding signal,ELK1,"1.17 fold enrichment (6-mer frequency, TF over GST control)"
same,binding signal,GABPA,"1.16 fold enrichment (6-mer frequency, TF over GST control)"
same,binding signal,ERG,"1.13 fold enrichment (6-mer frequency, TF over GST control)"
same,binding signal,ELF1,"1.14 fold enrichment (6-mer frequency, TF over GST control)"
same,binding signal,EHF,"1.11 fold enrichment (6-mer frequency, TF over GST control)"
same,binding signal,SPIB,"1.12 fold enrichment (6-mer frequency, TF over GST control)"
same,binding signal,FEV,"1.21 fold enrichment (6-mer frequency, TF over GST control)"
same,binding signal,ETV5,"1.1 fold enrichment (6-mer frequency, TF over GST control)"
same,binding signal,ELF4,"1.13 fold enrichment (6-mer frequency, TF over GST control)"
same,binding signal,ELK4,"1.29 fold enrichment (6-mer frequency, TF over GST control)"
same,binding signal,ELF3,"1.16 fold enrichment (6-mer frequency, TF over GST control)"
same,binding signal,ETV1,"1.08 fold enrichment (6-mer frequency, TF over GST control)"
same,binding signal,ERF,"1.13 fold enrichment (6-mer frequency, TF over GST control)"
same,binding signal,ETV3L,"1.07 fold enrichment (6-mer frequency, TF over GST control)"
same,binding signal,ETS2,"1.1 fold enrichment (6-mer frequency, TF over GST control)"
same,binding signal,SPDEF,"1.17 fold enrichment (6-mer frequency, TF over GST control)"
same,binding signal,ETV3,"1.1 fold enrichment (6-mer frequency, TF over GST control)"
same,binding signal,ETV6,"1.1 fold enrichment (6-mer frequency, TF over GST control)"
